# Assay outcomes: PubChem, several laboratories
# Rows were chosen to be rich in hits. Some 0.69% of all compounds tested hit in one or more screens of this group.
# Phagocyt inh – macrophage phagocytosis inhibition; J774A.1 macrophage IgG-bead phagocytosis, imaging; inhibition, % at 5 µM; actives 0.07% (n = 110,000); AID 1029;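 active = inhibition above the mean of the plate negative controls plus 5 SD, cut at about 13% in these data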;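 also: phagocytic index as fraction of beads internalized from green versus red external bead signal; plate controls were DMSO negative control for no effect and cytochalasin-D positive control for full effect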
# MRP resist rev – reverses drug resistance mediated by MRP; differential viability (reversal), % at 10 µM; actives 0.04% (n = 85,000); H69AR cells + 2 uM doxorubicin, CellTiter-Glo, 72 h;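 active = viability drop by adding the cancer drug above about 55%, with treated viability meeting a 40% cutoff, limit read from the data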;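 also: viability without doxorubicin minus viability with 2 µM doxorubicin for each compound; larger differential means the compound sensitizes cells more to doxorubicin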
# MRP1 act – MRP-1 activation | viability increase, % at 10 µM | H69AR cells + doxorubicin, viability rescue, CellTiter-Glo | actives 0.61% (n = 140,000) | AID 799;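 active = viability gain under doxorubicin at or above a set limit, the compound median plus 3 SD, cut at about 4.7% in these data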;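 also: MRP-1 overexpressing cells given doxorubicin 25 µM after compound pretreatment; 18-22 h compound pretreatment then 72 h with doxorubicin before readout; 0% = doxorubicin-only wells and 100% = vehicle-treated cells without doxorubicin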
# * hit, by the source's call; · = no result given; [ ] = dose if it differs, or a comment.
SMILES,Phagocyt inh,MRP resist rev,MRP1 act
CCOC(=O)N1CCN(C(=O)CSc2nc3c(c(=O)n2-c2ccccc2OC)SCC3)CC1,·,57*,-4
Cc1ccc(OCCOc2ccc(Cl)cc2Cl)c([N+](=O)[O-])n1,-8,·,2
COc1cc(/C=C/C(=O)OCC(=O)N2CCc3ccccc3C2)ccc1O,66*[artifact],·,-5
Cc1nc(-c2ccccc2)sc1-c1nc(-c2cccs2)ncc1S(=O)(=O)c1ccccc1,1,·,0
CC(=O)Nc1ccc(-n2c(C)nc(=O)c(-c3ccccc3)c2C)cc1,0,-8,11*
CN(C)c1ccc(NC(=O)CSc2nnc(-c3cccs3)n2Cc2ccco2)cc1,0,-9,0
Cc1ccc(NC(=O)COC(=O)c2csc3c2CCC(C)C3)cc1S(=O)(=O)N1CCCCC1 (centres undefined),-4,·,5
Cc1nc2c(ccc3nc(NC(=O)C(c4ccccc4)c4ccccc4)sc32)s1,·,·,15*
CC[n+]1c(/C=C/C=C/N(C(C)=O)c2ccccc2)sc2cc(OC)ccc21,70*[fluoresces],·,-4
O=C(NC1CC1)C(=O)c1c(-c2ccccc2)[nH]c2ccccc12,·,·,-1
Cc1ccc(-c2cc3cccc[n+]3cc2-c2ccc(C)cc2)cc1,4,·,-4
COc1cc(-c2nnc(CSc3nnc(Nc4ccc(Oc5ccccc5)cc4)s3)o2)cc(OC)c1OC,-21,·,-3
CC(=O)/C(C#N)=C1\NC(=O)C(Cc2ccccc2)S1 (centres undefined),·,7,4.9*
Cc1scc(C(=O)N/N=C/c2ccc(Cl)s2)c1C,-3,·,2
CC(=O)c1c(C)[nH]c(C(=O)Nc2nc(-c3ccc(-c4ccccc4)cc3)cs2)c1C,-8,·,-5
CSc1ncccc1C(=O)Nc1nc2ccc(Oc3ccccc3)cc2s1,0,·,4.8*
O=C(Cn1cc(SCc2cccc(Cl)c2)c2ccccc21)N1CCOCC1,-11,·,-3
O=C(Nc1ccccc1-c1nnc(SCc2ccccc2Cl)o1)c1ccccc1,0,·,3
O=C1NC(=O)C2(COC(c3ccccc3Cl)OC2)S1 (centres undefined),-4,·,7.2*
COC1(OC)C(=N/O)/C(=N\O)CCC1O (centres undefined),-1,13,11*
Cc1c(Cl)cccc1-c1ccc(C(=O)N2CCN(c3ccc([N+](=O)[O-])cc3)CC2)o1,1,·,-2
O=C1CC(N2CCN(c3nc4ccccc4s3)CC2)C(=O)N1c1ccc(F)cc1 (centres undefined),0,-1,4.9*
O=C(CCCc1nc2ccccc2s1)NCc1ccccc1F,-1,·,0
CCSc1nnc(NC(=O)c2cc(C)on2)s1,·,16,0
CCOC(=O)NC(NC(=S)Nc1ccc(OCC)cc1)C(Cl)(Cl)Cl (centres undefined),29*[artifact],·,-1
SMILES,Phagocyt inh,MRP resist rev,MRP1 act
O=C(COC(=O)c1ccc(S(=O)(=O)Nc2ccccc2)cc1)NCCC1=CCCCC1,·,·,0
O=C(c1c(F)cccc1F)N(Cc1ccccn1)C1CC1,2,-4,-1
N#C/C(=C\c1cn(Cc2ccccc2F)c2ccccc12)C(=O)NCc1ccco1,-6,·,-1
O=C(/C=C/c1cccc([N+](=O)[O-])c1)N1CCN(c2ccc(F)cc2)CC1,-1,·,-1
Cc1ccc(S(=O)(=O)c2c(C)nn(-c3ccccc3)c2OC(=O)c2ccc(Br)o2)cc1,3,·,0
COc1cccc(NC(=O)c2oc3ccccc3c2NC(=O)c2ccc3c(c2)OCO3)c1,·,-7,5.0*
Cc1onc(-c2ccccc2Cl)c1C(=O)Nc1sc2c(c1C(N)=O)CCC(C)C2 (centres undefined),·,11,4.8*
COc1ccc(N2CCN(c3nc(NCCO)nc(N4CCOCC4)n3)CC2)cc1,1,19,1
COc1ccc(-c2cc3nc(-c4ccccc4)cc(N4CCC5(CC4)OCCO5)n3n2)cc1,-1,2,9.0*
Cc1cc(=O)oc2cc(OCC(=O)Nc3cccc(S(=O)(=O)N(C)C)c3)ccc12,-5,·,-2
O=C1C2CCCCC2C(=O)N1c1ccc(NC2CCCCC2)c([N+](=O)[O-])c1 (centres undefined),-5,·,-3
O=S(=O)(NCc1ccccc1)c1cccs1,0,6,0
CCC(=O)N(Cc1ccco1)c1nc(C(=O)Nc2ccc(Cl)cc2)c(C)s1,-6,·,-4
COc1ccc(C(=O)Nc2ccc(S(=O)(=O)Nc3nccnc3OC)cc2)cc1,1,·,6.2*
CCn1c(CNC(=O)COc2ccc(C(C)C)cc2)nnc1SCC(=O)Nc1ccccc1C(C)C,-2,·,6.2*
COc1ccc(CNC(=O)CNS(=O)(=O)c2ccc(Cl)cc2)cc1,0,·,2
COc1cccc(-c2nc3sc4c(c3c(=O)[nH]2)CCCCC4)c1,-3,·,-2
ONC(=Nc1ccc(Cl)cc1)c1ccccc1,-1,·,-2
CC(C)CC(=O)n1sc(NC(=O)c2ccccc2)nc1=O,4,·,6.5*
O=C(Nc1cccc([N+](=O)[O-])c1)c1cnccn1,-5,·,-2
Cc1cc(=O)oc2c1ccc1oc(/C(=N/O)c3ccccc3)c(C)c12,-1,-10,10*
COC(=O)N/N=C/c1ccc(-c2cc(Cl)cc(Cl)c2)o1,-2,·,8.5*
CCC1(C)Cc2c(sc3nnn(CC(=O)Nc4cccc5ccccc45)c(=O)c23)CO1 (centres undefined),1,·,-4
COc1ccccc1-n1c(SCC(=O)Nc2ccc(F)cc2)nc2c(c1=O)SCC2,0,-32,-3
COc1cccc(N2C(=O)C(Cc3c[nH]c4ccccc34)NC2=S)c1 (centres undefined),8,·,-2
SMILES,Phagocyt inh,MRP resist rev,MRP1 act
O=C(NN=C1CCCCCCCCCCC1)c1ccccc1F,-7,·,-2
COc1cc(/C=C/C(=O)OCC(=O)N2CCC(Cc3ccccc3)CC2)ccc1O,-5,·,-4
C/C(=N\NC(=O)c1cc(-c2ccc(C)s2)[nH]n1)c1ccco1,-8,·,0
CN1CCN(c2nc(-c3cccs3)nc3ccccc23)CC1,-5,·,-1
O=C(CCCCO)CCCCCCCC[C@H]1N[C@H](CO)[C@H](O)[C@@H]1O[C@@H]1O[C@H](CO)[C@@H](O)[C@H](O)[C@H]1O,·,·,-1
Cc1nc2cc(N3CCN(C)CC3)c(NC(=O)Cc3ccccc3)cc2c(=O)n1Cc1ccccc1,0,·,-2
O=C(CSc1cn(CCNC(=O)c2cccs2)c2ccccc12)NC1CCCC1,-1,8,-1
CN(CC(=O)NCCC1=CCCCC1)S(=O)(=O)c1ccc2c(c1)c(=O)n(C)c(=O)n2C,-1,-4,-2
Cc1ccc(C(=O)NCC(=O)OCC(=O)NC2CCS(=O)(=O)C2)cc1C (centres undefined),-8,·,0
Cc1cc(C)c2[nH]c(=O)c(CN(CC3CCCO3)S(=O)(=O)c3ccc4c(c3)OCCO4)cc2c1 (centres undefined),1,-4,1
CCCCOC(=O)Nc1ccc(C(C)C)cc1,·,-1,6.0*
CCOc1ccc(-c2nc(C#N)c(N3CCN(C)CC3)o2)cc1,0,12,1
Cc1nc(N2CCN(S(=O)(=O)c3ccc(F)cc3)CC2)c2c(C)c(C)sc2n1,-1,-2,·
Cc1ccc(NC(=O)CSc2nnc(C)n2-c2ccccc2)cc1,·,1,6.8*
COc1ccc(N2C(=O)CC(N3CCC(O)(c4cccc(C(F)(F)F)c4)CC3)C2=O)cc1 (centres undefined),4,·,6.5*
Cn1c(SCC(=O)Nc2cccc3ccccc23)nc(O)cc1=O,0,·,-1
COc1ccc(/C=C/C(=O)c2ccc(NC(=O)c3cccs3)cc2)cc1OC,0,·,-3
c1ccc(N2CCN(c3nc(-c4cccs4)nc4ccccc34)CC2)cc1,-6,·,7.3*
